Assay results published in the supplement of paper PMC10849652.
About 8,800 targets were measured; listed, in parts, are those with a hit and a random draw of the rest. About 0.5% of all pairs of compound and target were hits. Values without a mark were called inactive.

Key:
Assay in all cases: log2 fold change, soluble protein after heating vs DMSO (PISA); higher = thermal stabilisation; K562 lysate, 10 uM; active = over 0.2 and 3.5 SD of the protein, either way, in both replicates (recomputed)
nilotinib = compound: Cc1cn(-c2cc(NC(=O)c3ccc(C)c(Nc4nccc(-c5cccnc5)n4)c3)cc(C(F)(F)F)c2)cn1 [nilotinib]
Method in brief: (§1)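 Soluble protein was defined as the supernatant remaining after 21,000xg for 90 min, following pooling of heated aliquots and adjustment to 0.5% NP-40 at 4°C. Before that, crude K562 extract at 1 mg/mL protein in PBS pH 7.4 with 1 mM MgCl2 was treated with 10 μM compound for 30 min and heated for 3 min across 48°C-58°C. Quantification used TMTpro 16plex LC-MS/MS with channel sums equalised, and values are log-two fold changes in thermal stability relative to solvent controls from duplicates.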

[1] = compound: Cc1nc(Nc2n[nH]c3c2CN(C(=O)N[C@H](CN(C)C)c2ccccc2)C3(C)C)c2sccc2n1
Method in brief: as §1

dasatinib = compound: Cc1nc(Nc2ncc(C(=O)Nc3c(C)cccc3Cl)s2)cc(N2CCN(CCO)CC2)n1 [dasatinib]
Method in brief: as §1

[2] = compound: Cc1ncc(-c2ccnc(Nc3ccc(S(C)(=O)=O)cc3)n2)n1C(C)C
Method in brief: as §1

[3] = compound: Cn1cc(-c2ccc3c(c2)CCN3C(=O)Cc2cccc(C(F)(F)F)c2)c2c(N)ncnc21
Method in brief: as §1

quisinostat = compound: Cn1cc(CNCC2CCN(c3ncc(C(=O)NO)cn3)CC2)c2ccccc21 [quisinostat]
Method in brief: as §1

tipifarnib = compound: Cn1cncc1[C@@](N)(c1ccc(Cl)cc1)c1ccc2c(c1)c(-c1cccc(Cl)c1)cc(=O)n2C [tipifarnib]
Method in brief: as §1

[4] = compound: NC(=O)Nc1cc(-c2cccc(F)c2)sc1C(=O)N[C@H]1CCCNC1
Method in brief: as §1

[5] = compound: NC(=O)c1cnc(N[C@@H]2CCCC[C@@H]2N)nc1Nc1cccc(-n2nccn2)c1
Method in brief: as §1

[6] = compound: NC1(c2ccc(-c3nc4ccn5c(=O)[nH]nc5c4cc3-c3ccccc3)cc2)CCC1
Method in brief: as §1

UniProt Q12800, sequence (Q12800 whole entry, looked up): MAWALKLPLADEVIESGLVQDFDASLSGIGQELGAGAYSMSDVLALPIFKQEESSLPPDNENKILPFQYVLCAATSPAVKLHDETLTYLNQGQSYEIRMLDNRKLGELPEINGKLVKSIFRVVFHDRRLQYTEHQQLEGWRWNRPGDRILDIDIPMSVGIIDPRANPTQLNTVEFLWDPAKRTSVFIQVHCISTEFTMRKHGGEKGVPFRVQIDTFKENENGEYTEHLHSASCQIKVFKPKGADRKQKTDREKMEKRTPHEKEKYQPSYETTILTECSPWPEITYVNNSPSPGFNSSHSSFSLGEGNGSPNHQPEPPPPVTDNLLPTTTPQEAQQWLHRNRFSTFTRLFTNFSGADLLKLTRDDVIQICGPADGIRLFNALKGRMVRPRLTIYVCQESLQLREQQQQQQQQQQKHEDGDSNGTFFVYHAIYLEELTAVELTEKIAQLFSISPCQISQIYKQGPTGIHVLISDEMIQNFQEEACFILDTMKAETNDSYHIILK
UniProt Q6PJ69, sequence (Q6PJ69 whole entry, looked up): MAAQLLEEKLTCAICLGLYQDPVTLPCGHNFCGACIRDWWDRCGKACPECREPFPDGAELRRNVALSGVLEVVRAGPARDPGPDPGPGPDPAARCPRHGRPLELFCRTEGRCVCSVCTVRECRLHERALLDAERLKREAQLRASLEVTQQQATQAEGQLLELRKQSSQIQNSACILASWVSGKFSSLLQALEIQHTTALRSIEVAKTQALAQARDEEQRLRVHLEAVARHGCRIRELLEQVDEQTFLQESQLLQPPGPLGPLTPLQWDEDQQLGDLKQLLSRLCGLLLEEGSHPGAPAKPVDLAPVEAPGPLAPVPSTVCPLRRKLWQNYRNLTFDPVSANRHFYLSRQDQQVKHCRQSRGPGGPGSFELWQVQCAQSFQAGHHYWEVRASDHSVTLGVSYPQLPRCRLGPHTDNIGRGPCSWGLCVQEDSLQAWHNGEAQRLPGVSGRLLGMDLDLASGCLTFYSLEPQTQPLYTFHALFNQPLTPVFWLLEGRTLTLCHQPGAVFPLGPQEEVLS
UniProt Q9BZV1, sequence (Q9BZV1 whole entry, looked up): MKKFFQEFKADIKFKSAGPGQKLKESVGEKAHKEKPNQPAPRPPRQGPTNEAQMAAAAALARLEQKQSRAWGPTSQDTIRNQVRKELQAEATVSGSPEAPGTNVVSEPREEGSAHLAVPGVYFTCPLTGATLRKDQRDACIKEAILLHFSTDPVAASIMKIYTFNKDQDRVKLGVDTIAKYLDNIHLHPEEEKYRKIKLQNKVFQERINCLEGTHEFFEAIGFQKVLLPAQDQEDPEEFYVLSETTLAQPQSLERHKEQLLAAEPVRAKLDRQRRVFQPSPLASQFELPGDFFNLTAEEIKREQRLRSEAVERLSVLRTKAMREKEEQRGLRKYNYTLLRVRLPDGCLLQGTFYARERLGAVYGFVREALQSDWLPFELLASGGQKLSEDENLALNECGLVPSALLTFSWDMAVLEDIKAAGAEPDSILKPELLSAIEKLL
UniProt O95801, sequence (O95801 whole entry, looked up): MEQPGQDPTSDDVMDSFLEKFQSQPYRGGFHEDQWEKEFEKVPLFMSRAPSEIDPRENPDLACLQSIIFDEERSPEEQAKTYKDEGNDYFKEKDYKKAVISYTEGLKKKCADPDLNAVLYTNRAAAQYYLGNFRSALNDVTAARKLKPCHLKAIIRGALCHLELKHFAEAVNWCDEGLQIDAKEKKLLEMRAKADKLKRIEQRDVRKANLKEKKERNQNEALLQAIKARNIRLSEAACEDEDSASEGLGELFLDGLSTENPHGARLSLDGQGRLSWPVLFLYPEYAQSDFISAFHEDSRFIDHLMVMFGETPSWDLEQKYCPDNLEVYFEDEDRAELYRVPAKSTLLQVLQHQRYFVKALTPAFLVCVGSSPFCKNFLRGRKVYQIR
UniProt Q15628, sequence (Q15628 whole entry, looked up): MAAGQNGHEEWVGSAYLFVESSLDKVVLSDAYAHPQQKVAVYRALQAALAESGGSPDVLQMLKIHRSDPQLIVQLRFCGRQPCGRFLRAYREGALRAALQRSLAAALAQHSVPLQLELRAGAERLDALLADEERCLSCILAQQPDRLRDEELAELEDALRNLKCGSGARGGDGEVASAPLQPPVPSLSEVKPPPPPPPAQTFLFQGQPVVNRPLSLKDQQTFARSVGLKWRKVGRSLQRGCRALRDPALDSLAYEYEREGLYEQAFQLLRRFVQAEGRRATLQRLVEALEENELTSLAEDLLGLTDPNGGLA
UniProt P06753, sequence (P06753 whole entry, looked up): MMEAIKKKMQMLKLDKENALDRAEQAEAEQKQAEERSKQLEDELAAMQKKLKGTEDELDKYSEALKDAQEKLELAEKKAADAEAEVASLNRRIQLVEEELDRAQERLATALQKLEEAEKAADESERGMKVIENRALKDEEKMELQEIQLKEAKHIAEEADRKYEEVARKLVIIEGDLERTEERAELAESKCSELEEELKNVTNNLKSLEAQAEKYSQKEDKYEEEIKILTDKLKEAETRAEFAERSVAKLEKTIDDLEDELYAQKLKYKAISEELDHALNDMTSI
UniProt P0DPH7, sequence (P0DPH7 whole entry, looked up): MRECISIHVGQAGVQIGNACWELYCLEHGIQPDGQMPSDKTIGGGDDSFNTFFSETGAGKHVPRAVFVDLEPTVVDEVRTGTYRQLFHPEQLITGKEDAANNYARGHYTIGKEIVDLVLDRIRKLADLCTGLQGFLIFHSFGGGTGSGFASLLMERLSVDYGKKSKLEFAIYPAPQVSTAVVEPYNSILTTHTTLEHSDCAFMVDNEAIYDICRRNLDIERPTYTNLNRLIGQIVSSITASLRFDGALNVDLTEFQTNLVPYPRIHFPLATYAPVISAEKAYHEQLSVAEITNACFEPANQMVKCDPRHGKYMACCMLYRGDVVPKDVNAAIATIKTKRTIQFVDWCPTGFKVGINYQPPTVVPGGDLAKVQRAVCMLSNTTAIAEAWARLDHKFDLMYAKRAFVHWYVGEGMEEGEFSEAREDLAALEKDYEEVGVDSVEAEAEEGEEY
UniProt A6NFQ2, sequence (A6NFQ2 whole entry, looked up): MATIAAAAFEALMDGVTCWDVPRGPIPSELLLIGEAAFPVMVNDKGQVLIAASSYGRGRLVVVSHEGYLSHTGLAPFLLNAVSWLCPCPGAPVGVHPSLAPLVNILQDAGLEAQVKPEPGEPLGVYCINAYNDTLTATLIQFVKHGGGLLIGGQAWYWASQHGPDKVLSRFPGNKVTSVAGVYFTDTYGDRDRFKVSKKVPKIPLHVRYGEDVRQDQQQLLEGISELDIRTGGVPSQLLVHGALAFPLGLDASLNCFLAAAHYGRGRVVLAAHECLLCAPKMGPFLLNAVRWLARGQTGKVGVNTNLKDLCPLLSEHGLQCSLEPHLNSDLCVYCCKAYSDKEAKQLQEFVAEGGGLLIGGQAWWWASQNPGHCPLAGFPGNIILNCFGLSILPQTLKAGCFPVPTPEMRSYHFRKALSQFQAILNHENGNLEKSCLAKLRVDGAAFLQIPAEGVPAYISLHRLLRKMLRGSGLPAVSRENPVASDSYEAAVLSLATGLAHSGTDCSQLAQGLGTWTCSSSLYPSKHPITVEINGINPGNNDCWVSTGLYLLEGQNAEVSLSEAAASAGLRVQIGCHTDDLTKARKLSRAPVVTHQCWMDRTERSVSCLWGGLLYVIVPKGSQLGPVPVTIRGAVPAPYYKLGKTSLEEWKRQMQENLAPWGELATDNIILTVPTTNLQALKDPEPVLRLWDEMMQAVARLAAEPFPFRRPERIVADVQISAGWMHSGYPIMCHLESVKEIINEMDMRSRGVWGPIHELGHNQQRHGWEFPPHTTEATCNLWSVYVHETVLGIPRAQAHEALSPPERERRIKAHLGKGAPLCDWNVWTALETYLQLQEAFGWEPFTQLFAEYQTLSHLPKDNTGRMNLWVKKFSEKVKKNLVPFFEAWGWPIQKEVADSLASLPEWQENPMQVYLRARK
UniProt Q9UGJ1, sequence (Q9UGJ1 whole entry, looked up): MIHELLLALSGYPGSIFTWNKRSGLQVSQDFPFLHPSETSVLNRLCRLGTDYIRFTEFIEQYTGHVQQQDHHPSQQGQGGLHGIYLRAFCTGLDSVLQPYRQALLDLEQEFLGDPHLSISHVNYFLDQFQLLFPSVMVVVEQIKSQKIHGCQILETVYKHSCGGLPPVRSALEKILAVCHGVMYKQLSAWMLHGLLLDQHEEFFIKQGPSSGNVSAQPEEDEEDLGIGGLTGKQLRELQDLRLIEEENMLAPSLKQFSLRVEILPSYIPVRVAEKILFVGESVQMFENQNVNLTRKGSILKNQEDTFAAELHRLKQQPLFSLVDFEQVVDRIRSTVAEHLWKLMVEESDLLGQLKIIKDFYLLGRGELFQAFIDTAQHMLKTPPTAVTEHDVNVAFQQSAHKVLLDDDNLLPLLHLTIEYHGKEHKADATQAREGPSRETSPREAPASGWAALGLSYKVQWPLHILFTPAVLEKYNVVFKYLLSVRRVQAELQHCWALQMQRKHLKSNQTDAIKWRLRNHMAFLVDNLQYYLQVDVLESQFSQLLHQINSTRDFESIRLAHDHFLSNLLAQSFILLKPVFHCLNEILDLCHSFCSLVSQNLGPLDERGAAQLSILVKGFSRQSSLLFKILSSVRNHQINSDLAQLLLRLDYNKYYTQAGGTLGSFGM
UniProt Q14CS0, sequence (Q14CS0 whole entry, looked up): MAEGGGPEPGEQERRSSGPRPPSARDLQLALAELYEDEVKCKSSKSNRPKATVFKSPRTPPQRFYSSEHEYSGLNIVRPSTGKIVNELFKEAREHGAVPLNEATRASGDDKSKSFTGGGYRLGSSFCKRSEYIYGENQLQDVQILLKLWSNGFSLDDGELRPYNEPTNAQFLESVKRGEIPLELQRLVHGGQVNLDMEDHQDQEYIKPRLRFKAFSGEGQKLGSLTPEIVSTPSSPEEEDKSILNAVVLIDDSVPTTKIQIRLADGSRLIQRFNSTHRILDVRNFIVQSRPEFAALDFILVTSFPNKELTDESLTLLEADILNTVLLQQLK
UniProt Q9BZL1, sequence (Q9BZL1 whole entry, looked up): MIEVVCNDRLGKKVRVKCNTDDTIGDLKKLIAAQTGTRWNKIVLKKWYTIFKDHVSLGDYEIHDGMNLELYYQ

Target | log2 fold change (nilotinib) | log2 fold change [1] | log2 fold change (dasatinib) | log2 fold change [2] | log2 fold change [3] | log2 fold change (quisinostat) | log2 fold change (tipifarnib) | log2 fold change [4] | log2 fold change [5] | log2 fold change [6]
TPM1 (UniProt H7BYY1) | 0.014 | -0.111 | -0.023 | 0.028 | 0.02 | 0.101 | 0.059 | -0.017 | 0.013 | 0.033
TUBGCP4 (UniProt Q9UGJ1) | -0.028 | 0.008 | -0.046 | 0.001 | 0.018 | -0.027 | 0.008 | 0.069 | 0.034 | 0.01
TPX2 (UniProt Q9ULW0) | -0.001 | 0.007 | -0.002 | 0.002 | 0 | -0.04 | -0.007 | -0.021 | -0.02 | -0.004
TRMT2A (UniProt Q8IZ69) | -0.034 | -0.011 | -0.018 | -0.011 | 0.013 | -0.023 | -0.007 | 0.016 | -0.002 | -0.012
TTC4 (UniProt O95801) | -0.04 | -0.034 | 0.025 | -0.018 | 0.012 | -0.07 | -0.01 | 0.025 | 0.023 | -0.018
TRIM33 isoform 2 (UniProt Q9UPN9) | 0.004 | -0.012 | -0.044 | -0.015 | 0.021 | -0.035 | 0.021 | -0.01 | 0.01 | -0.025
TLE3 isoform 5 (UniProt Q04726) | 0.142 | -0.174 | -0.007 | -0.06 | 0.028 | -0.102 | 0.05 | -0.009 | 0.024 | 0.058
TRAPPC12 (UniProt Q8WVT3) | -0.007 | 0.025 | 0.024 | -0.05 | 0.038 | 0.003 | 0.039 | -0.018 | -0.007 | 0.013
TPM4 isoform 2 (UniProt P67936) | 0.052 | -0.048 | 0.059 | 0.076 | -0.011 | 0.122 | 0.024 | -0.039 | 0.029 | 0.02
UBXN6 (UniProt Q9BZV1) | -0.033 | 0.042 | 0.017 | -0.065 | 0.046 | 0.028 | 0.016 | 0.013 | 0.068 | -0.013
TFCP2 (UniProt Q12800) | 0.042 | 0.023 | -0.015 | 0.023 | 0.02 | -0.072 | -0.022 | 0.066 | 0.066 | -0.059
TOE1 (UniProt Q96GM8) | -0.039 | -0.012 | 0.016 | 0.04 | 0.015 | -0.036 | 0.006 | 0.023 | -0.013 | -0.01
TBC1D2B (UniProt Q9UPU7) | -0.019 | 0.038 | -0.008 | -0.07 | 0.055 | 0.007 | -0.087 | 0.007 | -0.021 | 0.006
UBXN2B (UniProt Q14CS0) | -0.04 | -0.068 | 0.08 | -0.208 | -0.099 | – | 0.021 | – | -0.024 | -0.06
UBTF (UniProt P17480) | 0.001 | 0.031 | -0.021 | -0.039 | 0.004 | 0 | 0.015 | 0.044 | -0.01 | -0.042
TTC38 (UniProt Q5R3I4) | 0.02 | 0.016 | 0.029 | 0.059 | -0.003 | 0.293 (active) | 0.026 | -0.036 | 0.015 | 0.029
TRAPPC10 (UniProt P48553) | 0.008 | 0 | 0.011 | -0.003 | 0.02 | -0.006 | 0.011 | 0.035 | 0.026 | -0.05
TJP1 isoform 2 (UniProt Q07157) | -0.003 | 0.004 | 0.036 | 0.006 | -0.013 | -0.011 | -0.005 | -0.019 | 0.022 | -0.041
UCHL5 isoform 3 (UniProt Q9Y5K5) | 0.016 | -0.008 | 0.01 | 0.001 | 0.006 | -0.01 | -0.005 | 0.013 | -0.031 | 0.003

Target | log2 fold change (nilotinib) | log2 fold change [1] | log2 fold change (dasatinib) | log2 fold change [2] | log2 fold change [3] | log2 fold change (quisinostat) | log2 fold change (tipifarnib) | log2 fold change [4] | log2 fold change [5] | log2 fold change [6]
TCAF2 (UniProt A6NFQ2) | 0.051 | 0.004 | 0.001 | 0.05 | 0.042 | -0.061 | -0.037 | 0.047 | 0.041 | -0.011
TDRKH (UniProt Q9Y2W6) | -0.01 | -0.077 | -0.059 | 0.018 | 0.028 | -0.087 | -0.048 | 0.041 | 0.003 | 0.067
TRADD (UniProt Q15628) | 0.009 | -0.02 | 0.065 | -0.013 | -0.002 | -0.018 | 0.053 | 0.044 | 0.01 | 0.041
TTL (UniProt Q8NG68) | -0.045 | -0.082 | -0.049 | -0.062 | 0.056 | -0.115 | -0.008 | 0.017 | 0.018 | 0.03
TUBA3C (UniProt P0DPH7) | -0.009 | -0.029 | -0.018 | -0.001 | -0.05 | -0.098 | -0.025 | 0.05 | 0.022 | 0.005
TK1 (UniProt K7ERV3) | -0.024 | -0.134 | -0.114 | 0.086 | 0.02 | -0.059 | 0.059 | 0.122 | – | -0.016
TXNIP (UniProt Q9H3M7) | 0.091 | 0.038 | -0.023 | -0.026 | 0.012 | -0.077 | -0.022 | 0.029 | – | 0.005
UBR1 (UniProt Q8IWV7) | -0.022 | 0.01 | -0.012 | 0.013 | 0.046 | -0.093 | 0.007 | 0.021 | -0.006 | -0.021
TJP1 (UniProt G3V1L9) | 0.093 | 0.051 | 0.083 | 0.11 | -0.139 | 0.137 | -0.078 | 0.022 | – | -0.08
TRIM65 (UniProt Q6PJ69) | -0.025 | -0.008 | -0.059 | -0.021 | 0.005 | -0.016 | -0.004 | 0 | 0.08 | -0.017
TUBAL3 (UniProt A6NHL2) | 0.068 | -0.189 | -0.074 | 0.103 | 0.082 | – | 0.141 | – | -0.025 | -0.142
TPM3 isoform 2 (UniProt P06753) | -0.048 | 0.019 | 0.012 | -0.005 | 0.014 | 0.14 | 0.06 | -0.024 | -0.003 | 0.047
TOX4 (UniProt O94842) | -0.056 | -0.019 | 0.001 | 0.073 | 0.009 | -0.018 | -0.02 | -0.017 | 0.017 | 0.034
U2AF1L5 (UniProt P0DN76) | -0.033 | 0.061 | -0.012 | 0.077 | 0.026 | – | -0.01 | – | 0.009 | -0.022
UBL5 (UniProt Q9BZL1) | 0.028 | 0.154 | 0.036 | 0.018 | 0.027 | 0.341 (active) | 0.031 | -0.149 | – | -0.013
TCF12 isoform 3 (UniProt Q99081) | -0.031 | 0.016 | 0 | 0.052 | -0.022 | 0.02 | -0.022 | -0.011 | -0.032 | -0.043
TYMS (UniProt P04818) | 0.012 | -0.032 | -0.023 | -0.015 | 0.01 | -0.001 | -0.02 | 0.034 | 0.015 | -0.032
TIAL1 isoform 2 (UniProt Q01085) | -0.603 (active) | -0.013 | 0.025 | -0.015 | 0.028 | 0.039 | -0.037 | -0.016 | 0.004 | 0.033
